Screening results (PubChem BioAssay)
The list is not random: actives were taken first. Their share in the collection is about 2.2%.
BaF3 tox: parental Ba/F3 cell viability inhibition, counter-screen for JAK2V617F inhibitor project, murine pro-B, CellTiter-Glo luminescence; CellTiter-Glo ATP luminescence; 220,000 tested, 1.1% active; inhibition, % at 5.6 µM;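 active means inhibition above a per-campaign cutoff, the mean inhibition of all tested compounds plus 3 SD, cut at about 27% in these data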;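 further: 0% = DMSO wells and 100% = JAK Inhibitor I control wells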
APP transl inh: inhibitors of APP translation via 5'UTR reporter, primary screen, APP 5'UTR luciferase, SH-SY5Y cells; SH-SY5Y APP 5'UTR-luciferase reporter, luminescence; inhibition, % at 2 µM; 190,000 tested, 0.82% active; AID 1285, 2008;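 active means inhibition above a set limit, derived from the sample mean plus 3 SD, cut at about 45% in these data; inconclusive means one replicate passes the limit while the other fails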
Ba/F3 V617F tox: reduced viability of JAK2V617F-dependent Ba/F3 cells, primary screen, JAK2V617F inhibitor project, cell-based, Ba/F3 EpoR-JAK2V617F, luminescence; ATP luminescence; inhibition, % at 5.6 µM; 220,000 tested, 1.1% active;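 active means inhibition above the campaign mean plus 3 SD over all tested compounds, cut at about 24% in these data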;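 further: cytokine-independent growth of Ba/F3 cells driven by EpoR plus mutant JAK2; 0% = DMSO-treated cells and 100% = JAK inhibitor I control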
aSyn UTR inh: MLPCN primary screen, SNCA 5' untranslated region. inhibition, % (tested at 7.5 µM). alpha-synuclein 5'UTR reporter, inhibitor activity. 300,000 tested, 0.82% active; in the data active means inhibition above about 60%; inconclusive means no clear call, values can overlap the other calls;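 further: H4 neuroglioblastoma cells stably carrying SNCA 5'UTR luciferase fusion; 0% = DMSO wells and 100% = positive control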
KLF5 inhibitor: KLF5 expression inhibitors, primary screen, DLD-1 cells, luminescence. 290,000 tested, 0.23% active. inhibition, % at 5 µM. DLD-1 KLF5 promoter-luciferase reporter;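 active means inhibition above a per-plate limit of that plate's mean compound inhibition plus 3 SD, cut at about 60% in these data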;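 further: 0% = DMSO wells and 100% = LY294002 at 200 µM; higher means less KLF5 promoter-driven luciferase light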
IEC-6 cytotox: cytotoxicity in IEC-6 intestinal epithelial cells, primary screen, cytotoxicity control for KLF5 inhibitor project, cell-based, luminescence; inhibition, % at 5 µM; 290,000 tested, 0.78% active; IEC-6 cytotoxicity, luminescence viability; in the data active means inhibition above about 22%;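 further: 0% = plate median of test compound wells and 100% = cytotoxic reference compound wells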
* = called active by the depositor; ? = inconclusive; / = no result given.

SMILES | BaF3 tox | APP transl inh | Ba/F3 V617F tox | aSyn UTR inh | KLF5 inhibitor | IEC-6 cytotox
Cc1cc(C(C)(C)C)ccc1OCCCCN1CCCC1 | 7.0 | -6.7 | -1.7 | -14.5 | -0.8 | -7.6
O=C(NCc1ccc(F)cc1)C(=O)Nc1nc(C23CC4CC(CC(C4)C2)C3)cs1 | 1.9 | -6.1 | -0.8 | 43.7 | -8.9 | 10.9
FC(F)Oc1ccc(-c2csc(Cc3nnc4n3CCCCC4)n2)cc1 | 3.2 | -0.5 | 5.5 | 21.2 | 11.4 | 5.5
COC(=O)CN1C(=O)N/C(=C/c2cc(OC)c(OC)cc2C)C1=O | 89.7* | -30.6 | -2.3 | 10.6 | -5.6 | 4.5
Cc1[nH]c2ccc(C(=O)NCCCN(C)C3CCCCC3)cc2c1C | / | / | / | -14.1 | -11.8 | -1.0
Cc1ccc(C)c(N=Cc2c(O)c3ccccc3oc2=O)c1 | / | / | / | -4.7 | -37.1 | -3.4
C=C(C)COc1ccc(-c2n[nH]c(C)c2-c2ccc(Br)cc2)c(O)c1 | 1.5 | 67.0* | -2.5 | 19.3 | 6.3 | -0.1
CNC(=S)N/N=C/c1cc(Br)c(OCc2ccncc2)c(OC)c1 | / | / | / | 30.3 | -26.4 | 2.1
Cc1[nH][nH]c(=O)c1C(c1c(C)[nH][nH]c1=O)c1cn(Cc2ccccc2Cl)c2ccccc12 | 2.3 | 48.7* | 1.2 | 8.9 | -2.1 | -1.3
Cc1cc(N2CCN(C)CC2)ccc1NC(=O)c1c2c(nc3ccccc13)CCN(Cc1ccccc1)C2 | 6.7 | 12.5 | 10.0 | 91.6* | 2.4 | 2.7
O=C(NC1CCc2ccccc21)c1cc(COc2c(F)cccc2F)on1 (stereo not given) | 2.5 | / | 1.8 | 2.8 | -24.3 | 8.5
COc1ccc2cc(S(=O)(=O)N3CCCC(C)C3)ccc2c1 (stereo not given) | / | / | / | 2.1 | -6.8 | 3.3
Cc1ccc(NC(=O)/C(=C/c2cccs2)NC(=O)c2ccco2)cc1 | 29.3* | 3.3 | -2.6 | 2.1 | -11.3 | -2.0
CCCCCn1c2c(c(=N)c3ccccc31)CCC2 | 69.2* | / | 89.5* | 50.7 | 37.9 | 16.5
Cc1ccc(-c2nc3cc(NC(=O)C(C)C)ccc3o2)cc1 | 28.0* | -147.0 | -0.4 | -6.6 | -229.6 | -1.0
Cc1cccc(C(=O)N2CCC(Cc3ccccc3)CC2)c1[N+](=O)[O-] | 0.2 | -9.8 | -1.4 | 18.4 | -26.3 | 5.5
COc1ccc(C(=O)Nn2c(SCC(=O)NCC3CCCO3)nc3ccccc3c2=O)cc1 (stereo not given) | 8.4 | -56.7 | 7.0 | 87.1* | -46.9 | 2.7
COc1cc(-c2cc(C(=O)N3CCN(c4ccccn4)CC3)c3ccccc3n2)cc(OC)c1OC | 4.3 | 1.9 | 3.4 | -7.3 | 2.2 | 32.7*
CCOC(=O)c1c(C)n2c3c(cc(C)cc13)CCC2 | 3.2 | -9.6 | 2.7 | 8.0 | -11.6 | 9.3
Cc1ccc(NC(=O)[C@H](C)NC(=O)C2CCN(C(=O)[C@@H](N)CC(C)C)CC2)cc1 | / | / | / | -11.2 | -2.7 | -14.9
Cc1ccc(C(=O)Nc2cc3ccccc3oc2=O)cc1 | 4.0 | 66.1* | -0.5 | 111.1* | -77.1 | -2.1
O=C(COC(=O)c1cccc(Br)c1)NCCNC(=O)COC(=O)c1cccc(Br)c1 | / | / | / | 2.2 | -17.3 | -2.7
O=C(NCc1nnc2c(C(F)(F)F)cc(Cl)cn12)c1cccnc1 | / | / | / | -17.5 | 1.5 | -7.9
CCCCCCCCCCn1c2c(c(=N)c3c1CCC3)CCC2 | 96.1* | 22.6 | 98.6* | 71.2* | 60.6 | 56.1*
CC1CCCCN1C(=O)CCn1c(=S)oc2ccccc21 (stereo not given) | 50.4* | / | 16.2 | -8.9 | 1.7 | -2.6
SMILES | BaF3 tox | APP transl inh | Ba/F3 V617F tox | aSyn UTR inh | KLF5 inhibitor | IEC-6 cytotox
C=CCNC(=O)COC(=O)c1cccnc1Nc1ccccc1F | -2.7 | -9.3 | -3.8 | 7.8 | -11.8 | 6.8
CCOc1ncccc1C(=O)NNC(=O)c1ccccc1-n1cccc1 | / | / | / | 20.2 | -23.9 | -3.5
c1ccc2c(c1)CC(N1CCCCC1)c1ccccc1S2 (stereo not given) | / | / | / | 89.8* | / | /
CC(C)C(C(=O)Nc1ccc2c(c1)OCCO2)N1C(=O)c2ccccc2C1=O (stereo not given) | 93.6* | -13.1 | 0.2 | -2.9 | 12.1 | -6.5
O=C(O)c1ccc2c(=O)n3c(nc2c1)/C(=C/c1ccccc1Br)CC3 | / | / | / | -16.4 | 14.6 | -15.4
CCCCN1CC(=O)N2Cc3[nH]c4ccccc4c3C[C@H]2C1=O | / | / | / | -2.6 | -21.3 | -4.5
O=C1CCc2cc(S(=O)(=O)NCCC(=O)NC3CCCCC3)ccc2N1 | / | / | / | -7.4 | -31.9 | -14.4
C/C(=N\NC(=O)COc1ccccc1-c1ccccc1)c1ccccn1 | 5.0 | 62.0* | 1.4 | 114.0* | 27.6 | 12.4
Cc1cc[n+](CC[n+]2ccc(C)cc2)cc1 | / | / | / | -9.7 | / | /
COc1cc(C(=O)NC2CCCc3ccccc32)cc(OC)c1OC (stereo not given) | / | / | / | 10.0 | -2.6 | -1.6
COc1ccc(-c2nc(NC(=O)CCNC(=O)c3ccco3)sc2C)cc1 | 27.9* | 12.4 | -1.4 | 6.1 | -15.1 | -1.7
O=C(NCCCN1CCOCC1)c1ccc(NC(=O)C2COc3ccccc3O2)cc1 (stereo not given) | 89.8* | -8.4 | -0.1 | -15.5 | 5.3 | -2.3
O=C(Cn1cnc2c(oc3nc4c(cc32)CCCC4)c1=O)Nc1cccc(Cl)c1 | / | / | / | 66.3* | 6.4 | 2.1
O=C(COC(=O)c1cnccn1)N=c1sccn1Cc1ccccc1Cl | / | / | / | 13.9 | / | /
Cc1nc2nc3c(c(=O)n2[nH]1)CCC3 | 7.0 | 16.8 | -1.3 | 10.8 | -31.4 | -7.4
O=c1[nH]cnc(O)c1N=Nc1ccccc1 | / | / | / | -70.5 | -25.6 | -4.7
O=C(c1ccc([N+](=O)[O-])o1)N1CCc2ccccc2C1 | -1.1 | / | -0.9 | -103.3 | -25.7 | -1.2
O=C(Nc1cccc(-c2cn3cccnc3n2)c1)c1ccc(Br)o1 | 5.7 | 53.9* | 3.8 | -50.2 | -24.4 | 3.5
Cc1cccc(NS(=O)(=O)c2cnc[nH]2)c1 | 92.8* | 3.7 | 3.9 | 11.5 | -19.8 | 4.4
C=C1CCN(c2ccc(C(=O)NCCC)cc2[N+](=O)[O-])CC1 | / | / | / | -16.3 | / | /
Cc1cccc(NC(=O)c2ccc(NC(C)c3ccccc3)c([N+](=O)[O-])c2)n1 (stereo not given) | 6.8 | 12.1 | -1.6 | -42.5 | -34.3 | -0.5
CCN(CC)c1ccc(/C=N/Nc2nc3ccccc3[nH]2)c(O)c1 | 4.0 | -8.6 | 3.1 | 84.5* | -4.8 | 2.4
Cc1ccc(NC(=O)c2ccc(CNS(=O)(=O)c3cccc(C(F)(F)F)c3)cc2)cc1 | 33.2* | 17.0 | 4.4 | 11.9 | -20.9 | 5.2
COc1cc2c(cc1OC)-c1cc3ccc4c(c3c[n+]1CC2)OCO4 | 57.4* | 11.0 | 49.4* | -20.2 | -9.9 | -1.9
Cc1cccc(C)c1NC(=O)Cn1cnc2c(=O)n(C)c(=O)n(C)c21 | 1.2 | 4.3 | -3.1 | 18.4 | -12.4 | -3.4
COc1ccc(C(=O)/C(C#N)=N/Nc2ccc([N+](=O)[O-])cc2)cc1 | 7.1 | 91.9* | 0.2 | 102.1* | 3.8 | 17.7
C=CCn1c(C)cc(C(=O)CN2NS(=O)(=O)c3ccccc3C2=O)c1C | 16.6 | 84.6* | 4.4 | -31.9 | -87.9 | -1.7
